RORgamma inh: inhibitors of mouse ROR gamma transcriptional activity. Drosophila S2 Gal4-RORgamma UAS-luciferase reporter, 20 h. Potency, µM (titrated, usually from 53.6 µM), inactives show at the top dose activity change, negative = inhibition, usual class: inhibitors. 5.4% of 310,000 active. AID 2551; note: potency is the fitted concentration of half-maximal effect; % is set by controls: 0 for no effect and ±100 for the full control effect; nearly all actives have a fitted effect of over 60% in size
Target sequence (P51450 whole entry, looked up, the tested form may be a part): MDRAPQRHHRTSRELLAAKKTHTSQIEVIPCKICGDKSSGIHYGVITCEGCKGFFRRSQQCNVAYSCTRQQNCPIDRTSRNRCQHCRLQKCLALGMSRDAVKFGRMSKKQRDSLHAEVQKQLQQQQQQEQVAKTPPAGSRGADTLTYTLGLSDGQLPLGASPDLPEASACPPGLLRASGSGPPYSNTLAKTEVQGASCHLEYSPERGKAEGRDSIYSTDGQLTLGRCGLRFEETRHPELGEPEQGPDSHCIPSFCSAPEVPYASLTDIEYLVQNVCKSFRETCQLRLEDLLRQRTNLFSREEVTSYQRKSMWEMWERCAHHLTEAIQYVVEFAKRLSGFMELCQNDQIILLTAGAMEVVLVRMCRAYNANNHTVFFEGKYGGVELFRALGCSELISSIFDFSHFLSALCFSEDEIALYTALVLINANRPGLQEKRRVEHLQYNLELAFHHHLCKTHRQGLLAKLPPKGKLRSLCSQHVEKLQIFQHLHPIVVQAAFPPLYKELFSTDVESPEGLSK
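Schneider cells (Drosophila), stable Gal4 DBD–ROR gamma + UAS-luc; 1 hr cmpd preincubation; Cu2+ induction 700 uM final; 20 hr ambient; luminescence.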
MBNL1 CUG block: blocks human MBNL1 binding to CUG repeat RNA; Q9NR56; TR-FRET MBNL1-His/biotin-(CUG)12 binding, 665/545 ratio; Potency, µM (highest dose often 57.5 µM), for inactives: at the highest dose activity change, negative = inhibition, most hits filed as inhibitors; 0.036% of 280,000 active; AID 2675; active = well fitted inhibition curve with a large enough effect in the signal ratio, with a control signal flat, not every such curve was filed as active; inconclusive = small, poorly fitted or top-dose-only effect, or effect the other way, or a change in a side signal; inactive = no such curve, though single readings can be large or run the other way; the % refers to the signal ratio; note: potency is the fitted concentration of half-maximal effect; % is set by controls: 0 for no effect and ±100 for the full control effect
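TR-FRET readout: Ex 340 nm, 665/545 nm emission ratio, normalized to buffer-only (basal) and MBNL1-(CUG)12 controls. Complex of MBNL1-His with Biotin-(CUG)12, compounds 92 nM–58 uM, incubated 60 min at room temperature.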
Gal4-VP16 FLuc: Gal4-VP16 reporter inhibition counter-screen. Potency, µM (top dose mostly 53.6 µM), without a hit: at the top dose activity, negative = inhibition, usual class: inhibitors. Drosophila S2 Gal4-VP16 UAS-luciferase, luminescence, 20 h. AID 2546. 3.5% of 310,000 active;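 note: Gal4-VP16 expression switched on by copper sulfate through the metallothionein promoter; potency is the fitted concentration of half-maximal effect; % is set by controls: 0 for no effect and ±100 for the full control effect; nearly all actives have a fitted effect of over 50% in size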
CtBP-E1A blk: CtBP/E1A binding inhibition. AID 651724. AlphaScreen GST-E1A/His-CtBP binding, 1536-well; hits give low values. activity change, % (concentration not given with the values). 0.49% of 340,000 active; in the data active = activity change below about -65%; inconclusive = mostly about -30% to -63%; note: % is set by controls: 0 for no effect and ±100 for the full control effect
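GST-E1A and His-tagged CtBP (125 nM each as 5X stock) were preincubated with pin-transferred compound for 2 h at 37 °C in the dark, then glutathione donor and nickel acceptor beads were added for 1 h before AlphaScreen reading.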
CBFb-RUNX1 inh: CBF-beta/RUNX1 interaction disruption; Q01196+Q13951; Potency, µM (top dose mostly 59.8 µM), without a hit: top-dose activity, negative = inhibition, most hits filed as inhibitors; AlphaScreen CBFb-His/RUNX1-biotin binding, biochemical; AID 1477; 230,000 tested, under 10 active; note: % of control where 0% means no effect
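CBF-beta (His) and RUNX1 (biotin), 30 nM each; 20 min preassociation; + compound, 15 min; + beads 50 ng each (Ni, streptavidin), 90 min; RT; AlphaScreen read.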
Six1-Eya2 inh: Six1/Eya2 interaction inhibition; activity change, % (concentration not given with the values); 0.56% of 360,000 active; AlphaScreen GST-Six1/His-Eya2 binding, biochemical; hits give low values; AID 651725; Q15475+O00167; in the data active = activity change below about -65%; inconclusive = mostly about -30% to -63%; note: % is set by controls: 0 for no effect and ±100 for the full control effect
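AlphaScreen luminescence read after one hour at 37 °C in darkness. Pin-transferred compounds met GST-Six1 and His-Eya2 protein (5X stock 250 nM/500 nM) plus glutathione donor and Ni-chelate acceptor beads (5X, 50 ug/mL).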
* = called active by the depositor; [ ] = remark or other dose. Compounds with a hit are over-represented: about 5.5% of the library has one in this group of screens. Unless noted, calls come from the whole dose curve; as a rule, active = well fitted curve in the direction sought with a large enough effect; inconclusive = small, poorly fitted or top-dose-only effect, or another doubt; inactive = no such curve, though single readings can be large; an effect the other way counts as inactive or inconclusive.

Results for C[C@H]1CCC[C@]2(C)C[C@H]3OC(=O)C(CN4CCCCCC4)[C@H]3C=C12 (some centres not stated) ?
RORgamma inh: inconclusive; MBNL1 CUG block: -3%; Gal4-VP16 FLuc: -23%; CtBP-E1A blk: 4; Six1-Eya2 inh: -2

How did CCn1c(SCC(=O)NNC(=S)Nc2ccc(C)cc2)nnc1-c1ccc(Cl)cc1 do in these assays?
RORgamma inh: 3.5µM*; MBNL1 CUG block: -4%; Gal4-VP16 FLuc: 1.4µM*; CtBP-E1A blk: 0; CBFb-RUNX1 inh: -2%; Six1-Eya2 inh: 1

What do the screens show for `C#CCCOC(=O)N1C2=NC(C(=O)OC)=C(C(=O)OC)[C@@H]3N(CC#CC)c4ccccc4[C@]23C[C@H]1C(=O)OC`?
CBFb-RUNX1 inh: -3%[13.1 µM]

How did CCOC(=O)[C@]12CCC=C1N(Cc1ccco1)C(=O)[C@H](CC(=O)NCC13CC4CC(CC(C4)C1)C3)C2 do in these assays?
CtBP-E1A blk: 2; Six1-Eya2 inh: -12

What do the screens show for `CC(C)C1=NN(C(=O)c2cccnc2)C(O)(C(F)(F)F)C1` (configuration not stated)?
RORgamma inh: -49%; MBNL1 CUG block: -1%; Gal4-VP16 FLuc: inconclusive; CtBP-E1A blk: 6; CBFb-RUNX1 inh: 0%; Six1-Eya2 inh: 3

What do the screens show for `CCOc1ccc(C(=O)NCC(=O)NNC(=O)CN(C)S(=O)(=O)c2ccc(Cl)cc2)cc1`?
CtBP-E1A blk: -9; Six1-Eya2 inh: 0

What do the screens show for `CC(=O)OCC1(C)CN(c2ccccc2)NC1=O` (configuration not stated)?
RORgamma inh: 13µM*; MBNL1 CUG block: 3%; Gal4-VP16 FLuc: inconclusive; CBFb-RUNX1 inh: 0%; Six1-Eya2 inh: 7

What do the screens show for `O=C(Nc1ccc(N2CCCCCC2)cc1)c1ccccc1Cl`?
RORgamma inh: 18%; MBNL1 CUG block: -9%; Gal4-VP16 FLuc: 7%; CtBP-E1A blk: inconclusive; CBFb-RUNX1 inh: inconclusive; Six1-Eya2 inh: inconclusive

What do the screens show for `CCOc1cc(C(=S)N2CCCCC2)ccc1OS(=O)(=O)c1ccc(Cl)cc1`?
RORgamma inh: 10µM*; MBNL1 CUG block: -2%; Gal4-VP16 FLuc: -21%; CtBP-E1A blk: -14; CBFb-RUNX1 inh: -8%; Six1-Eya2 inh: -16

Results for Cc1ccc(CNC(=O)Cc2csc(Nc3nc(=S)[nH]c4ccccc34)n2)cc1 ?
RORgamma inh: 1.4µM*; MBNL1 CUG block: 2%; Gal4-VP16 FLuc: 7.1µM*; CBFb-RUNX1 inh: -4%

What do the screens show for `CC1CCC(NC(=O)c2cccc(S(=O)(=O)NCc3ccccc3)c2)CC1` (configuration not stated)?
CtBP-E1A blk: 1; Six1-Eya2 inh: 5

Results for Cc1cccc(CS(=O)(=O)Cc2ccc(C(=O)NC(C)c3ccccc3)o2)c1 (configuration not stated) ?
RORgamma inh: 19%; MBNL1 CUG block: -5%; Gal4-VP16 FLuc: -9%; CtBP-E1A blk: 2; Six1-Eya2 inh: 0

Results for COC(=O)Nc1ccc2ccc3c(NC(=O)OC)ccc4ccc1c2c43 ?
CtBP-E1A blk: 6; Six1-Eya2 inh: 1

How did COc1ccc(CCNC(=S)c2ccccc2)cc1OC do in these assays?
RORgamma inh: inconclusive; MBNL1 CUG block: -5%; Gal4-VP16 FLuc: 16µM*; CtBP-E1A blk: 1; Six1-Eya2 inh: -1

How did Cc1ccc(C)c(NC(=O)CCC(=O)NNC(=O)COc2cc(C)ccc2C)c1 do in these assays?
RORgamma inh: -1%; MBNL1 CUG block: -4%; Gal4-VP16 FLuc: -1%; CtBP-E1A blk: 10; Six1-Eya2 inh: 0

How did CCOC(=O)c1sc(N2N=C(C)C(N=Nc3cccc(C)c3)C2=O)nc1C (configuration not stated) do in these assays?
RORgamma inh: 11µM*; MBNL1 CUG block: -5%; Gal4-VP16 FLuc: inconclusive; CtBP-E1A blk: -27; CBFb-RUNX1 inh: -16%; Six1-Eya2 inh: -13

Results for Cc1ccc(S(=O)(=O)N2c3ccccc3OCC2c2ccccc2)cc1 (configuration not stated) ?
RORgamma inh: 115%; MBNL1 CUG block: -3%; Gal4-VP16 FLuc: inconclusive; CtBP-E1A blk: 0; CBFb-RUNX1 inh: -3%; Six1-Eya2 inh: 6

Results for COC(=O)c1sccc1NC(=S)Nc1cccc(F)c1 ?
RORgamma inh: 18µM*; MBNL1 CUG block: -1%; Gal4-VP16 FLuc: inconclusive; CtBP-E1A blk: 6; CBFb-RUNX1 inh: 10%; Six1-Eya2 inh: -22

How did O=[N+]([O-])c1ccc(N=Nc2c(Cl)cc(O)cc2Cl)cc1 do in these assays?
RORgamma inh: inconclusive; MBNL1 CUG block: inconclusive; Gal4-VP16 FLuc: 5µM*; Six1-Eya2 inh: inconclusive

How did COCCNC(=O)/C(C#N)=C/c1cccc(/C=C(\C#N)C(=O)NCCOC)c1 do in these assays?
RORgamma inh: 13µM*; Gal4-VP16 FLuc: 11µM*; CtBP-E1A blk: 4; CBFb-RUNX1 inh: 2%; Six1-Eya2 inh: 5

Results for CCn1c(/C=N/c2nc3ccccc3n2C)nc2ccccc21 ?
RORgamma inh: 13µM*; MBNL1 CUG block: 6%; Gal4-VP16 FLuc: inconclusive; CtBP-E1A blk: 7; CBFb-RUNX1 inh: -6%; Six1-Eya2 inh: 3

How did COc1ccc(C(C)=O)cc1CSc1nnc(-c2ccccc2O)n1-c1ccccc1 do in these assays?
RORgamma inh: 2.8µM*; MBNL1 CUG block: -9%; Gal4-VP16 FLuc: -13%; CtBP-E1A blk: -9; CBFb-RUNX1 inh: 2%; Six1-Eya2 inh: -6

Results for On1c2c(c3c4nonc4ccc31)CCCC2 ?
RORgamma inh: inconclusive; MBNL1 CUG block: 19%; Gal4-VP16 FLuc: 22µM*; CBFb-RUNX1 inh: 10%

How did CC(C)N=C(NS(=O)(=O)c1ccccc1)C(Cl)(Cl)Cl do in these assays?
RORgamma inh: 7.1µM*; MBNL1 CUG block: inconclusive; Gal4-VP16 FLuc: inconclusive; CtBP-E1A blk: -8; CBFb-RUNX1 inh: -17%; Six1-Eya2 inh: -9

Results for COc1ccc(NC(=O)C(=O)Nc2cccc3cccnc23)cc1OC ?
RORgamma inh: 1.8µM*; MBNL1 CUG block: -2%; Gal4-VP16 FLuc: 2.8µM*; CtBP-E1A blk: -18; Six1-Eya2 inh: 5

Results for O=C1c2ccccc2CCC1CNCCc1ccc(O)cc1 (configuration not stated) ?
CBFb-RUNX1 inh: 39%

Results for Cc1c(N=NC2=C(O)CCCC2=O)c(=O)n(-c2ccccc2)n1C ?
RORgamma inh: -9%; MBNL1 CUG block: inconclusive; Gal4-VP16 FLuc: 2%; CtBP-E1A blk: -92*; CBFb-RUNX1 inh: 13%; Six1-Eya2 inh: -79*

Source: PubChem (National Center for Advancing Translational Sciences (NCATS))
